Experimental data from PubChem BioAssay AID1508600 (Functional Genomics Laboratory (NCATS/FGL), 2020).
Screen size: about 53,000 sequences; about 3,700 (7%) were called active.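 How the source made its calls: active means gene knockdowns whose robust z-score for IL-1 alpha signal is at least 2 or at most -2, so actives lie on both sides; inactive means the rest.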 The sample as a whole holds a higher share of actives than the screen did.

Assay: Components of the Cytosolic LPS Sensing Pathway: Gene Identification via Genome-wide siRNA Screen;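 further: robust z of the log signal after scaling to non-targeting control siRNA wells of the plate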
Details: RAW264.7 macrophages, IL-1a HTRF, actives lie on both sides, screened at 100 nM (by protocol), cells primed 5 h with Pam3CSK4 first
Outline: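 Supernatant IL-1a by HTRF from RAW264.7 cells primed with Pam3CSK4 (5 hours) and transfected with LipidA (24 hour) after 48h siRNA knockdown at 100 nM; cell viability checked with CellTiter-Glo.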

| Sequence | z-score |
| --- | --- |
| GCUUAGUUUAUGAGAAUGCTT against Ptprh | -0.791 (inactive) |
| GGACUCUGUAGUUGAAGAUTT against Pogz | -0.882 (inactive) |
| GCUUAGACAACGACAUUUCTT against Mcoln3 | 2.04 (active) |
| GGAUGCAGAUGUACAACUCTT against Slc25a28 | 2.17 (active) |
| GGCUAUUGCUGACCUCAGATT against Pidd1 | -2.73 (active) |
| GCAGUGGGAAUCGAUAAAGTT against Fgfr2 | -0.876 (inactive) |
| GGAAAAUCAAGACCUAUGGTT against Obox6 | -1.37 (inactive) |
| CCUGUUUUCCGACUUGUUGTT against Il4ra | 0.809 (inactive) |
| GCUACUUCAUGGAAUCUUCTT against Mrgprb8 | -0.668 (inactive) |
| GGUAGAUGGCAUCUACUAUTT against Josd2 | 0.663 (inactive) |
| GCAUUCAAUCUGCAGAGGGTT against Olfr888 | -2.48 (active) |
| CCAGUUGUGCAAUCAACAATT against Fam98c | -0.367 (inactive) |
| GGACGCAGACAGGACAAAATT against Parp2 | 2.16 (active) |
| GCAUAAAGCACCCGGAGAGTT against Zbtb32 | -1.53 (inactive) |
| GCAAACAUGUCAAGUCCGATT against Actl6b | 1.07 (inactive) |
| GGCUUCCAGUAAUGACAAUTT against Vwc2l | -1.67 (inactive) |
| CCUGUGAGGCCAUUGAUUCTT against Acsbg1 | -1.33 (inactive) |
| GAGGAAGACACUUUUCCUGTT against Atp23 | 0.765 (inactive) |
| GGAUUUUGGCCAAAUUGGUTT against Slc25a30 | -2.08 (active) |
| GGCCAUAUUAAGUAUGGAGTT against Fam118a | -0.34 (inactive) |
| GGUAACUGUUACACAAAUCTT against Tmem161b | -0.291 (inactive) |
| GCCUGUGAUCUUUUGUAUCTT against Olfr835 | -0.726 (inactive) |
| GGAAGAUAUUGCUGUUGGATT against Mbd4 | 0.823 (inactive) |

| Sequence | z-score |
| --- | --- |
| GGAAUGUCACUUUGACUCUTT against Arxes1 | -0.533 (inactive) |
| GGAGGAAGAAGAGAUACCUTT against Foxh1 | -0.96 (inactive) |
| CCAAUUACGAGACUCUCAUTT against Zfp786 | -0.00661 (inactive) |
| CCGAUCACUCAUGGUUGACTT against Sra1 | 0.565 (inactive) |
| GCGGUUCGCUGUUUGUUUCTT against Zbtb11os1 | 2.54 (active) |
| GGAGCUUCCACAACUCAUATT against Esd | -0.456 (inactive) |
| GCAUGACAGUCAACACAAGTT against Slc35f6 | 2.04 (active) |
| GGAGAAGCUCAUCUCUCUGTT against Rfx2 | -1.35 (inactive) |
| GGAAAAGGAAUUCUCCAGATT against Atrip | 0.624 (inactive) |
| GGAGUAUGAUUCAGAAAUGTT against Scn11a | -0.607 (inactive) |
| UCCUCCUGUCUUACGUACGTT against Prlhr | 2.05 (active) |
| CCACGGUUAUGAUGACGACTT against Dyrk1b | 1.89 (inactive) |
| GCUUUUGUUACAUAAUGCUTT against Tmem237 | 1.12 (inactive) |
| CCAGCUUUGGGAAAUACCGTT against Sertad1 | -2.39 (active) |
| CCUUCUCCUCGUGCAAGUATT against Cort | 2.05 (active) |
| GGUGGGCACUCUGGUUUUUTT against Eif4e | 4.66 (active) |
| GGACUGUGAUCAGGUUUGUTT against Elk3 | 0.695 (inactive) |
| GGUGAUCACAAAUAUGAUGTT against Ubxn2b | -0.173 (inactive) |
| GGGAUGAUUUUGAGAUUUUTT against Dmpk | 2.74 (active) |
| UCAACUGCUUAGAGCAUGUTT against Tmem259 | 0.653 (inactive) |
| GGACAGAUACGUUAUCAAGTT against Il3 | 1.31 (inactive) |
| GGACCAUGCUCCCUACUUATT against Prss37 | 0.386 (inactive) |
| GGCAUAAACCUUCUUGCUCTT against Ccl22 | -0.221 (inactive) |

| Sequence | z-score |
| --- | --- |
| GCCUUGAAAUGUCUGUAGCTT against Nkiras1 | 0.981 (inactive) |
| GGGUGAGAUAGGAAAGUGGTT against Rab43 | -0.111 (inactive) |
| GGACCAAGGAAUAUUUCCCTT against Serpinb9b | -0.564 (inactive) |
| GAGUCUUACAUCAAGAAGATT against 9230106D20Rik | 0.538 (inactive) |
| GGAGGCACAGAGAUUGAAGTT against Sry | 0.247 (inactive) |
| GGCAUGAAACCUCCAAAGCTT against 1520401A03Rik | 0.643 (inactive) |
| GCACAUCAACAUUGAUACUTT against Atp11c | -0.0521 (inactive) |
| GGUCCAUGGGUAAGAGGAUTT against Vmn1r43 | 1.2 (inactive) |
| GGCUCCUGGUUCUACAUCCTT against Itpr2 | -2.54 (active) |
| GCAAGAAAAGGUGCUAUCUTT against Med4 | -0.314 (inactive) |
| GGCAGUAUGAGAGGUAUUUTT against Entpd7 | 0.345 (inactive) |
| GCUGACUGCCAAGGAUUUUTT against Ogn | -0.135 (inactive) |
| GGCUGUGCUCAGGAUCAAATT against Olfr683 | 2.37 (active) |
| GCAAGUGGAGUUUAUUGAUTT against Dbndd2 | -0.0399 (inactive) |
| GGUAGAGAACCAUUUGCUGTT against Dtnbp1 | -0.376 (inactive) |
| GGAUUAAUUAAUACUUGGCTT against Rps9 | 0.986 (inactive) |
| GCACUUUGGGUUUAAGUACTT against Ndrg4 | 3.7 (active) |
| GGUGAAUAGAACAUCAUCUTT against Lrrc29 | -1.76 (inactive) |
| GCAGCAGUGCUUACUUAACTT against Ccdc25 | 0.212 (inactive) |
| CGUAGUCGAUUCAGGAGAGTT against Gm10439 | -0.356 (inactive) |
| GGCUUAAGUUAGGCAAACUTT against Crtc3 | -0.0675 (inactive) |
| GGGCUGUGAGCUCUGUUCATT against Rspo1 | 0.188 (inactive) |
| GGUUUCAAGACAUUGAAAGTT against Arl14ep | -0.424 (inactive) |
